PfM18AAP inh: blocks P. falciparum M18 aspartyl aminopeptidase. recombinant PfM18AAP, H-Glu-NHMec fluorogenic cleavage. inhibition, % at 7.35 µM. 290,000 tested, 1.2% active;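 active means inhibition above the campaign mean inhibition over all tested compounds plus 3 SD, cut at about 28% in these data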
Exocytosis inh: lytic granule exocytosis inhibition. TALL-104 LAMP-1 surface exposure, flow cytometry; cells stimulated with thapsigargin and PMA. AID 651702. inhibition, % at 10 µM. 360,000 tested, 0.66% active;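 active means inhibition above about 55%, limit read from the data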
ABHD5 PLIN5 PPI: ABHD5-PLIN5 protein interaction inhibition | Q00G26+Q8WTS1 | Split G. princeps luciferase complementation, luminescence, 4 h | inhibition, % at 4 µM | 360,000 tested, 0.78% active;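 active means inhibition above the mean inhibition across every tested compound plus 3 SD, cut at about 22% in these data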
Platelet DG rel: platelet dense granule release activity. inhibition, %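 (compounds screened at 7.5 µM in platelet-rich plasma)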. 300,000 tested, 0.22% active. AID 1663. human platelet-rich plasma, SFLLRN dense granule ATP release, luminescence;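 active means mean replicate score, as percent of positive control, at or above 50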
Rce1 inh: yeast Ras-converting enzyme inhibition | 290,000 tested, 0.27% active | AID 2563 | calls only | Q03530 | yeast membranes, quenched prenylated peptide cleavage fluorescence;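 active means fall in fluorescence gain of 50% or more versus controls, with final raw signal at or below 3038400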
Target sequence (Q03530 whole entry, looked up): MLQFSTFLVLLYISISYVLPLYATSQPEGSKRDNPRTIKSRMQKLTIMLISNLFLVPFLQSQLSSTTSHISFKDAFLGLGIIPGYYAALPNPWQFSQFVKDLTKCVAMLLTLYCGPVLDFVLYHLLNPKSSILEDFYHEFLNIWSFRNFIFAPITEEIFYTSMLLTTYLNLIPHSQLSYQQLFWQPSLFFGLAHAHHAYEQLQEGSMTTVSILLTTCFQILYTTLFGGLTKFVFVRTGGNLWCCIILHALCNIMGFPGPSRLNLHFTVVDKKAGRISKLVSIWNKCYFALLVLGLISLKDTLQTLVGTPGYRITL
Large screens that a line does not name were inactive; ! = not active in a repeat. Shown are actives, neighbours in structure and some others; about 2.6% of the full set was active somewhere.

CCC(C)(C)NC(=O)CN(C(=O)CCC(=O)Nc1nccs1)c1cccc(C)c1	none
CS(=O)(=O)c1ccc(C(=O)OCC(=O)NC(=O)Cc2ccccc2)cc1	none (no result: PfM18AAP inh)
CC1(C)CC(=O)C2=C(C1)NCN(Cc1ccc3c(c1)OCO3)C2	none
Cc1cccn2c(=O)c3cc(C#N)c(=NC(=O)c4ccccc4)n(Cc4ccco4)c3nc12	ABHD5 PLIN5 PPI 46! (no result: PfM18AAP inh)
CCNC(=S)NNC(=O)CCn1cc(C)cn1	Rce1 inh active
CCCN1C(=O)N(C)C(N(O)C(=O)NC)C1(C)C (configuration not stated)	none
Oc1ccc(/C=N/NC(=S)N2CCOCC2)cc1	PfM18AAP inh 33
Cc1ccc(C)c(C2NC(=O)c3ccccc3N2)c1 (configuration not stated)	none
CN(C)c1ccc(N=Cc2nc(-c3ccccc3)oc2OC(=O)c2ccccc2)cc1	none
Cn1nccc1C(=O)Nc1sc2c(c1C(N)=O)CCCC2	none
Cc1c(C(C)C)c(=O)n(-c2ccc(S(=O)(=O)NC3CC3)cc2)n1C	none
O=C1c2c(O)cc(O)cc2O[C@H](c2ccc(O)c(O)c2)[C@@H]1O	PfM18AAP inh 82 (no result: Exocytosis inh, ABHD5 PLIN5 PPI)
N/C(=N\N=C\c1ccc(O)cc1)c1nonc1N	Platelet DG rel 65
CC(=O)NNC(=S)NC(=O)c1ccccc1	PfM18AAP inh 48
CN1/C(=C\C=O)C(C)(C)c2ccccc21	none
Cc1ccc(C)c(S(=O)(=O)/N=C2\C=C(NS(=O)(=O)c3ccccc3)C(=O)c3ccccc32)c1	none
CC(C)CC1(C)NC(=O)N(CC(=O)NC(=O)Nc2ccc3c(c2)OCCO3)C1=O (configuration not stated)	none
COc1ccc(N2C(=O)CC(NNc3ncc(Cl)cc3Cl)C2=O)cc1 (configuration not stated)	none
C=CC[C@@H](CC(=O)N(CCO)Cc1ccccc1)C(=O)N[C@@H](C)COC(=O)[C@@H](CC=C)CC(=O)OC(C)(C)C	Exocytosis inh 64 (no result: PfM18AAP inh, Platelet DG rel, Rce1 inh)
O=C(Nc1cccc(F)c1)C1CCN(C(=O)Cc2ccccc2)CC1	Platelet DG rel 51
CC(=O)c1c(C)[nH]c(C(=O)OCc2ccc(Br)cc2)c1C	Rce1 inh active
COc1cccc2[nH]c3ccccc3c(=O)c12	none
CS(=O)(=O)c1ncc(Cl)c(C(=O)Nc2ccc(N3CCOCC3)cc2)n1	ABHD5 PLIN5 PPI 60
CCCn1c(=N)c(S(=O)(=O)c2ccccc2)cc2c(=O)n3cccc(C)c3nc21	none (no result: Rce1 inh)
Cc1ccc(NC(=S)NNc2ncc(C(F)(F)F)cc2Cl)c(C)c1	PfM18AAP inh 28 (no result: Platelet DG rel)
C/C(=N\NC(=O)CC#N)C1COc2ccccc2O1 (configuration not stated)	PfM18AAP inh 29
CN(CC(=O)Nc1ccc(F)cc1)C(=O)CN1C(=O)c2ccccc2C1=O	none (no result: PfM18AAP inh, Platelet DG rel, Rce1 inh)
CCOC(=O)COc1ccc2ccccc2c1/C=C/[N+](=O)[O-]	PfM18AAP inh 37
CCOC(=O)c1ccc(-c2ccc(/C=N/NC(=O)Cc3nnc(N)s3)o2)cc1	PfM18AAP inh 29 (no result: Rce1 inh)
COc1cc(C(=S)N2CCCCC2)ccc1OCC(=O)Nc1ccccc1Cl	none
COc1ccc(-c2[nH][nH]c(=O)c2NC(=O)c2ccccn2)cc1	none (no result: PfM18AAP inh, Platelet DG rel, Rce1 inh)
CCOC(=O)N1CCN(C(=O)Cn2nc(C)c3sc4ccccc4c3c2=O)CC1	none
Nc1nonc1C(=O)NC(c1ccccc1)c1ccccc1	none
O=C(CSc1ccccn1)Nc1nonc1[N+](=O)[O-]	Exocytosis inh 59
CS(=O)(=O)Nc1ccccc1C(=O)Nc1cccc(Cl)c1	Rce1 inh active
Cc1c(NC(=O)CN2C(=O)c3cccc4cccc2c34)c(=O)n(-c2ccccc2)n1C	none
O=c1oc(-c2ccccc2F)nc2c1cnn2-c1ccccc1	Exocytosis inh 84
COc1ccc(/C=C(\NC(=O)/C=C/c2ccco2)C(=O)NCCc2nc3ccccc3[nH]2)cc1	ABHD5 PLIN5 PPI 23
O=C(Nc1sc2c(c1C(=O)c1ccc(Cl)cc1)CCCC2)c1cccnc1	Rce1 inh active
C[C@@H]1Cc2c(O)c(O)cc(O)c2C(=O)O1	none (no result: PfM18AAP inh)
S=C(NCCOCCOCCNC(=S)Nc1ccccc1)Nc1ccccc1	PfM18AAP inh 28.3
O=C(CN(c1cccc(C(F)(F)F)c1)S(=O)(=O)c1ccccc1)N1CCOCC1	none
Cc1cc(C)n(-c2nc(N(c3ccccc3)c3ccccc3)nc(-n3nc(C)cc3C)n2)n1	Exocytosis inh 88
CC(C)COC(=O)Cc1c(O)c2ccccc2[nH]c1=O	none
CC(Oc1ccc(-c2ccccc2)cc1)C(=O)N/N=C/c1cccnc1 (configuration not stated)	Exocytosis inh 56
Cn1nc(C(=O)Nc2nc3ccc(S(C)(=O)=O)cc3s2)ccc1=O	Platelet DG rel 53
O=C(CC1C(=O)NCCN1Cc1ccoc1)NCCCn1ncc2ccccc21 (configuration not stated)	ABHD5 PLIN5 PPI 33
O=[N+]([O-])c1ccc(N/N=C/c2ccccc2O)cc1	Exocytosis inh 65
N#Cc1cc2c(N)c(C(=O)Nc3ccccc3)sc2nc1N	none (no result: Exocytosis inh, ABHD5 PLIN5 PPI)
O=C(CSc1ncc(-c2ccc(F)cc2)n1Cc1ccco1)Nc1nccs1	none
COc1ccccc1Cc1c(-c2ccc(OC)c(OC)c2)nc2c3ccccc3ccn12	none (no result: PfM18AAP inh, Platelet DG rel, Rce1 inh)
Cc1cc(C)n(-c2nc(SCC(=O)O)c3c4c(sc3n2)COC(C)(C)C4)n1	none
CC(C)CCNC(=O)c1c(CSc2ccc(Cl)cc2)noc1C(=O)NCc1ccccc1	none (no result: PfM18AAP inh)
O=C(COC(=O)c1ccc(S(=O)(=O)N2CCCCC2)cc1)NCc1ccc(F)cc1	none (no result: PfM18AAP inh, Platelet DG rel, Rce1 inh)
O=C(/C=C/c1ccccc1)Nn1c(-c2cccs2)nc2ccccc2c1=O	none
COc1ccc(NS(=O)(=O)c2ccc3oc(=O)c4[nH]c(=O)c(=O)n(C)c4c3c2)cc1	Rce1 inh active
Cc1ccc(-n2ncc3c2CCCC3NC(=O)CCc2cnn(C)c2)cc1C (configuration not stated)	none
Nc1nc(N)nc(-c2cc(O)ccc2O)n1	none (no result: PfM18AAP inh, Platelet DG rel, Rce1 inh)
Cc1nn(C)c(C(=O)Sc2cccc(Cl)c2)c1[N+](=O)[O-]	Exocytosis inh 64
O=C(O)c1cc(-c2cccc3ccccc23)nc2ccccc12	none
O=C(Cc1cccs1)NNC(=S)NC(=O)c1ccccc1	PfM18AAP inh 35
CC1CCC/C(=C\Nc2ccc(C(=O)O)c(O)c2)C1=O (configuration not stated)	none
NCCNc1ccc(C(=O)N2c3ccccc3Sc3ccccc32)cc1[N+](=O)[O-]	Exocytosis inh 66
O=C1CCCC2=C1C(c1ccc(O)c(O)c1)c1c(ccc3ncccc13)N2 (configuration not stated)	PfM18AAP inh 77.1
CCC(CCC(=O)Nc1cccc([N+](=O)[O-])c1)C(=O)O (configuration not stated)	none
COc1ccc(C(=O)Nc2ccc(N3CCCC3)cc2)cc1OC	Platelet DG rel 79
COc1ccc(C(=O)CSc2nc(=O)n(Cc3cccnc3)c3c2CCC3)cc1	none (no result: PfM18AAP inh, Platelet DG rel, Rce1 inh)
O=C(Cn1c2[n+](c3ccc(C(F)(F)F)cc31)CCCCC2)Nc1ccc(Br)cc1	ABHD5 PLIN5 PPI 96.4
CCNc1nc(NC#N)nc(SCC(=O)OCC)n1	Platelet DG rel 55
NC(=S)N/N=C/c1ccc2cccc(OCc3ccccc3)c2n1	PfM18AAP inh 44

Source: PubChem BioAssay
